Source: PubChem BioAssay (National Center for Advancing Translational Sciences (NCATS))
TDP1 cell noCPT: qHTS for Inhibitors of human tyrosyl-DNA phosphodiesterase 1 (TDP1): qHTS in cells in absence of CPT. actives 15% (n = 420,000). Potency, µM (series often up to 46.2 µM), for inactives: at the highest dose activity change, negative = growth inhibition, usual class: inhibitors. DT40 Tdp1-/- hTDP1 cells, no CPT, ATP luminescence, 48 h; further: potency means the concentration at half of the fitted maximal effect; nearly all actives have a fitted effect of over 55% in size
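Compound effects on proliferation are scored in DT40 Tdp1-/-;hTDP1 cells in the absence of CPT. ATP levels (CellTiter-Glo luminescence) are recorded after a ≥48 hr, 37 °C incubation.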
HT1080 IDH1KD tx: qHTS for induction of synthetic lethality in tumor cells producing 2HG: qHTS for the HT-1080-IDH1KD cell line; HT-1080 IDH1 knockdown viability, ATP luminescence, 48 h; Potency, µM (doses to about 46.1 µM), for inactives: at the highest dose activity, negative = toxicity, actives largely listed as cytotoxic; actives 2% (n = 360,000); AID 686971, 2013;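 further: potency means the concentration at half of the fitted maximal effect; 0% = DMSO wells and -100% = cell-free medium wells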
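Cytotoxicity counter-line: IDH1KD HT-1080, 48 h, CellTiter-Glo. Curves classed by r2, magnitude and activity.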
DT40 TDP1 CPT: qHTS for Inhibitors of human tyrosyl-DNA phosphodiesterase 1 (TDP1): qHTS in cells in presence of CPT | chicken DT40 Tdp1-/-;hTDP1 cells + 20 nM CPT, ATP luminescence, 48 h | Potency, µM (titrated, usually from 46.2 µM), for inactives: top-dose activity change, negative = growth inhibition, most hits filed as inhibitors | actives 12% (n = 420,000) | AID 686979, 2013; further: potency means the concentration at half of the fitted maximal effect; nearly all actives have a fitted effect of over 55% in size
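Chicken DT40 Tdp1-/- cells stably complemented with human TDP1 were seeded at 400 cells/well in medium containing 20 nM camptothecin, exposed to pin-transferred compounds, and grown at 37 °C for at least 48 hr. Viability was read as ATP luminescence.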
IL1B secr inh: qHTS for Inhibitors of Inflammasome Signaling: IL-1-beta AlphaLISA Primary Screen. THP-1 LPS/ATP IL-1B secretion, AlphaLISA, 16 h; hits give low values. AID 743279, 2014. activity change, % at 57.5 µM. actives 4.7% (n = 360,000); in the data active means activity change below about -50%; inconclusive means mostly about -30% to -49%
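THP-1 cells pretreated 1 hr with compounds (up to 57.5 uM final), then stimulated with LPS (250 ng/mL final) plus ATP (1.25 mM final); secreted IL-1B measured by AlphaLISA after 16 hr, decreased signal indicating inhibition.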
HT1080NT lethal: qHTS for induction of synthetic lethality in tumor cells producing 2HG: qHTS for the HT-1080-NT fibrosarcoma cell line. Potency, µM (titrated, usually from 46.1 µM), for inactives: at the highest dose activity, negative = less viability, usual class: cytotoxic. actives 1.6% (n = 360,000). HT-1080-NT fibrosarcoma viability, CellTiter-Glo ATP luminescence, 48 h. AID 686970, 2013;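 further: NT is the 2HG producing partner of a matched IDH1 knockdown line; potency means the concentration at half of the fitted maximal effect; 0% = DMSO-treated cells and -100% = media-only wells without cells; nearly all actives have a fitted effect of over 55% in size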
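750 cells/well, RPMI + 5% FBS; 2 h settle, compound pin-transfer, 48 h at 37 degrees C. CellTiter-Glo 10 min RT, luminescence. Normalized to DMSO and media-only wells.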
* = called active by the depositor; ? = inconclusive; · = no result shown. Only some compounds are listed: those with a hit (about 19% of all), similar ones and a draw of the others. Unless noted, the call rests on the fitted dose curve; in most records, active means well fitted curve in the direction sought with a large enough effect; inconclusive means small, poorly fitted or top-dose-only effect, or another doubt; inactive means no such curve, though single readings can be large; an effect the other way counts as inactive or inconclusive. Unless noted, on the % scale 0 is the no-effect control and ±100 the full control effect.

SMILES	TDP1 cell noCPT	HT1080 IDH1KD tx	DT40 TDP1 CPT	IL1B secr inh	HT1080NT lethal
CCOc1ccc(CNc2ccc3c(c2)nc(C)n3C)cc1	?	-2%	?	-2	4%
COc1ccc(/C=N/NC(=O)c2cccc(NC(=O)c3ccccc3Cl)c2)cc1OC	?	-25%	-12%	22	-26%
O=C1[C@H]2[C@@H](c3ccc(Cl)cc3)N3C(=O)N(c4cccc(Cl)c4)C(=O)[C@@]3(Cc3ccccc3)[C@H]2C(=O)N1C1CCCCC1	12µM*	9%	10µM*	-1	4%
CN1CCN(C(=O)CCN2C(=O)/C(=C\c3ccc(F)cc3)SC2=S)CC1	15µM*	12%	18µM*	-99*	12%
COc1cc(OC)c(NC(=O)N2CCCn3nc(C)cc32)cc1Cl	-29%	·	2%	·	·
COc1cc(NS(=O)(=O)c2cn(C)cn2)cc(OC)c1OC	27%	-7%	-7%	-5	-1%
Cc1ccc2[nH]c(=O)c(COC(=O)C3CCCCC3)cc2c1	-13%	-6%	-18%	-1	25%
CCOc1ccc2nc(N3CCCC3C(=O)N3CCC(c4nc5ccccc5o4)CC3)nc(C)c2c1 (configuration not stated)	-20%	·	-2%	·	·
COC(=O)c1[nH]c2c(c1C)C(=O)CC(c1cc(OC)ccc1OC)C2 (configuration not stated)	2.9µM*	21µM*	3.3µM*	41	?
COc1ccc(/C=N/NC(=O)C2(C)NC(C)(C)Cc3ccccc32)cc1 (configuration not stated)	0%	?	0%	-3	26%
O=c1c2ccccc2nc(/C=C/c2ccc(Cl)cc2)n1CCO	?	-24%	21µM*	-74*	-5%
N#CC1=C(S)N(c2ccccc2)C(c2ccc(-c3ccccc3Cl)o2)NC1=O (configuration not stated)	?	1%	?	?	0%
Fc1cc(Br)ccc1Nc1c2c(nc3nc(-c4cccs4)nn13)CCCC2	18µM*	·	21µM*	·	·
CN(C)c1ccc(NS(=O)(=O)c2ccc(-c3csnn3)cc2)cc1	13µM*	4%	?	-5	-3%
O=C(Nc1ccccc1)Nc1cccc2nsnc12	?	?	?	-74*	?
CC1CCC(NC(=O)CCNC(=O)c2ccccc2)CC1 (configuration not stated)	2%	-1%	1%	-19	-4%
COc1ccc(C(O)c2nc(-c3ccccc3)cs2)cc1 (configuration not stated)	10µM*	-26%	13µM*	7	-13%
COc1ccc2c(C)c(CC(=O)NCc3ccccc3Cl)c(=O)oc2c1OC	-5%	·	-14%	·	·
O=C(CSc1nc2ccc(Nc3nc(N4CCCC4)nc(N4CCCC4)n3)cc2s1)NCc1ccco1	6.5µM*	-2%	5.8µM*	0	-6%
CC(=O)c1ccc(N2CCN(c3ncnc4c3cnn4C)CC2)cc1	8.2µM*	·	?	·	·
CCn1c(=O)cc(OCC(=O)N2CCN(c3ccc(C)cc3)C(C)C2)c2ccccc21 (configuration not stated)	6.5µM*	·	7.3µM*	·	·
COc1cc2nc(C#N)nc(N)c2cc1OC	20µM*	16%	?	·	21%
O=c1nc(N2CCCC2)nc(Nc2ccccc2)[nH]1	-24%	14%	-2%	-5	4%
Cn1cnnc1SCC(=O)Nc1ccc(N2CCCCC2)cc1	1%	3%	6%	-6	5%
Nc1ccn([C@@H]2O[C@H](CO)[C@@H](OP(=O)(O)O)[C@H]2O)c(=O)n1	1%	·	5%	·	·
SMILES	TDP1 cell noCPT	HT1080 IDH1KD tx	DT40 TDP1 CPT	IL1B secr inh	HT1080NT lethal
O=C(CCn1c(=O)c2cccn2c2ccc(F)cc21)NCCc1ccc(Cl)cc1	15µM*	·	?	·	·
CCOc1ccc(C2CC(=O)c3c([nH]c(C(=O)OC)c3C)C2)cc1OC (configuration not stated)	-27%	?	-1%	16	?
CC[n+]1c(C)sc2c(C)cc(C)cc21	?	-7%	23µM*	93	-4%
Cc1ccc(N2CC(NC(=O)C3CCCC3)CC2=O)cc1C (configuration not stated)	-16%	·	-1%	·	·
NS(=O)(=O)c1ccc(O)c(NC(=O)c2ccc([N+](=O)[O-])o2)c1	?	?	?	-61*	?
CC(=O)Nc1ccc(S(=O)(=O)N[C@@H](C)C(=O)OCC(=O)c2ccc(Br)s2)cc1	-22%	3%	-8%	14	8%
O=C(CC(=O)c1ccccc1)CC(O)(C=Cc1ccccc1)c1ccccc1 (configuration not stated)	16µM*	?	21µM*	-10	-21%
O=C(Cn1ccn(-c2ccc(F)cc2)c(=O)c1=O)NCCc1ccccc1	1%	·	0%	·	·
COc1ccc(C2(c3ccc(OC)cc3)NC(=O)N(CC(=O)NC3CCCC3)C2=O)cc1	6%	0%	-3%	5	8%
O=C(CSCc1nc2ccccc2[nH]1)Nc1ccc2ccccc2c1	-18%	-29%	-5%	0	-2%
O=C(Cn1nnc(-c2ccccc2Cl)n1)Nc1cccc(S(=O)(=O)N2CCCC2)c1	21µM*	-27%	23µM*	?	?
O=C(O)CC(CC(=O)Nc1ccc(-n2ccc(C(F)(F)F)n2)cc1)c1ccccc1 (configuration not stated)	5%	3%	12%	25	2%
CC(C)(C)N1C(=O)[C@H]2[C@@H](c3ccc(Br)cc3)N3C(=O)N(c4ccc(Br)cc4)C(=O)[C@@]3(Cc3ccccc3)[C@H]2C1=O	?	-4%	21µM*	-21	0%
CC(=O)Nc1ccc2nc(CN3CCN(Cc4ccc(F)cc4)C(CCO)C3)ccc2c1 (configuration not stated)	?	2%	-28%	8	3%
CCOc1ccc(NC(=O)CN2C(=O)NC(C)(c3ccc(OC(F)F)cc3)C2=O)cc1 (configuration not stated)	23µM*	18µM*	18µM*	-67*	?
